# Bioassay records from PubChem.
# Sampled rows, rich in hits. Any-hit rate of the full collection: about 13%.
# FMDV inh = blocks foot and mouth disease virus; FMDV antiviral cell-based qHTS; Potency, µM (highest dose often 57.9 µM), inactives show at the highest dose activity change, negative = inhibition, actives largely listed as inhibitors; 410,000 compounds, 1.2% hits; AID 1159524; calls by dose curve; tested in HEK293T cells; further: read-out not given here; potency means the concentration at half of the fitted maximal effect; on the % scale 0 is the no-effect control and ±100 the full control effect; nearly all actives have a fitted effect of over 45% in size
# HCV inhibitor = HCV inhibition; Huh7.5.1 HCVcc-Cre infection, luciferase reporter, 44 h; Potency, µM (highest dose often 41.8 µM), for inactives: top-dose activity change, negative = inhibition, usual class: inhibitors; 340,000 compounds, 3.4% hits; active means well fitted inhibition curve with a large enough effect; inconclusive means small, poorly fitted or top-dose-only effect, or another doubt; inactive means no such curve, though single readings can be large or run the other way; further: potency means the concentration at half of the fitted maximal effect; on the % scale 0 is the no-effect control and ±100 the full control effect
#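 Compounds are dispensed onto cells plated 4 h earlier at 1,000 per well, with HCVcc-Cre virus (about 0.5 moi) added next. Following 44 h of culture, luminescent signal is measured for 15 sec after 15 min with substrate at room temperature.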
# Shiga inhibitor = Shiga toxin inhibition. AID 2315. 290,000 compounds, 9.2% hits. inhibition, % at 38.7 µM. Vero cells, Shiga toxin protein synthesis inhibition reporter; in the data active means inhibition mostly above about 28%, no sharp cut-off; inactive means mostly below about 43%; further: 0% is about no effect
# Marburg entry inh = inhibitors of Marburg virus binding or cell entry; Marburg virus pseudotyped entry inhibition, cell reporter; Potency, µM (titrated, usually from 37.8 µM), without a hit: at the highest dose activity change, negative = inhibition, actives largely listed as inhibitors; 300,000 compounds, 1.8% hits; AID 540276; calls by dose curve; tested in HEK293 cells; further: potency means the concentration at half of the fitted maximal effect; on the % scale 0 is the no-effect control and ±100 the full control effect
# Lassa entry inh = inhibitors of Lassa virus binding or cell entry; Lassa virus pseudotype entry inhibition, cell reporter; Potency, µM (top dose mostly 37.9 µM), for inactives: at the highest dose activity change, negative = inhibition, hits mostly inhibitors; 300,000 compounds, 1.2% hits; calls by dose curve; tested in HEK293 cells; further: potency means the concentration at half of the fitted maximal effect; on the % scale 0 is the no-effect control and ±100 the full control effect; nearly all actives have a fitted effect of over 50% in size
# CHX counter = affects cycloheximide protein synthesis inhibition readout, counter-screen; cell reporter, cycloheximide protein synthesis inhibition counterscreen; AID 2314; max response, %; 300,000 compounds, 12% hits; in the data active means max response mostly above about 13%, no sharp cut-off; inactive means mostly below about 14%; further: read at 38.3 µM for the half of the compounds with a filed dose; 0% is about no effect
# Active calls of the source: *; ? = inconclusive; . = no result shown; + = active, no number; [ ] = remark or other dose.
SMILES,FMDV inh,HCV inhibitor,Shiga inhibitor,Marburg entry inh,Lassa entry inh,CHX counter
O=C(CSc1nnc(-c2ccncc2)n1-c1ccccc1)NCC1CCCO1 (configuration not stated),-7.5%,9.1%,.,.,.,.
CC(Sc1nnnn1C)C(=O)Nc1ccc2c(c1)OCCO2 (configuration not stated),56.6%,16.7%,114.9*,1.0%[46.1 µM],?,29.2*
CC(C)(C)C(=O)Nc1scc(-c2ccc(-c3ccccc3)cc2)c1C(=O)O,-21.0%,7.7%,-2.1,.,.,4.9
COC(=O)c1c(NC(=O)c2cccnc2)sc(C)c1C,?,10µM*,-7.1,-1.7%,20.0%,-3.1
O=C(/C=C/c1cccs1)NCc1ccc2c(c1)OCO2,25.2%,-7.7%,33.9*,12.2%,?,37.1*
Cc1ccc(NC(=O)Cn2ncn3c(cc4ccccc43)c2=O)cc1C,5.6%,.,.,12.6µM*,.,.
COc1ccccc1NC(=O)CCc1nc(-c2ccccc2F)no1,9.5%,-19.0%,40.0,-10.3%,15.5%,15.8*
CC1CN(CC(=O)Nc2ccc(Br)cn2)CC(C)O1 (configuration not stated),-3.1%,1.5%,-1.9,21.9%[46.1 µM],24.5%[46.1 µM],-1.1
COCCN=c1scc(-c2cccs2)n1/N=C(\C)c1ccco1,50.1%,9.0%,123.7*,.,.,82.7*
c1ccc(CSc2ccc(-c3cccnc3)nn2)cc1,10.1%,6.6%,98.5*,?,-16.0%[46.1 µM],31.6*
Cc1cc(NC(=O)CSc2nc(Cc3ccc(O)cc3)c(C)[nH]2)no1,11.7%,23.7%,-4.9,.,.,16.1
CC1CC(=O)N(c2ccc(C(C)C)cc2)C(=O)C1,0.1%,6.7%,2.9,.,.,-0.6
Cc1ccccc1OCC(=O)Nc1cc(-c2cccc(Br)c2)nn1-c1ccccc1,-4.5%,.,.,.,-7.8%[46.1 µM],.
CC1(C)CC(=O)c2c(-c3cccs3)n[nH]c2C1,-16.9%,-2.5%,89.5*,10.0%,26.3%,18.3*
NS(=O)(=O)c1cccc(NC(=O)c2ccc(S(=O)(=O)N3CCCCCC3)cc2)c1,-11.7%,?,.,-5.3%,-6.4%,.
CCCOc1ccc(C(=O)CCC(=O)Nc2ccc(N3CCN(C)CC3)cc2)cc1,-3.3%,4.4%,.,.,.,.
Cc1ccn2c(CNCc3cnn(C)c3)c(C(=O)N3CCCCCC3)nc2c1,13.1%,13.7%,-15.5,.,.,-5.4
Cc1cc(C)nc(NS(=O)(=O)c2ccc(N/C=C3\CCCC3=O)cc2)n1,57.3%,11.1%,-2.0,8.9%,5.7%,-1.1
COc1ccc(-c2nnc(SCC(=O)N3CCCCC3)o2)c(OC)c1,.,-22.5%,25.1,?,-11.5%,30.4*
Cn1c(SCC(=O)N=Nc2c(O)[nH]c3ccccc23)nc2ccccc21,.,-27.3%,10.0,0.1%,.,-2.6
COc1ccc(-c2cnn3c(C)cc(C)nc23)cc1OC,-4.6%,.,.,.,5.8%[46.1 µM],.
O=C(NCc1ccccc1)C1Cc2c(-c3ccc(Cl)cc3)ccnc2O1 (configuration not stated),-25.6%,.,.,.,.,.
CCOc1ccc(NC(=O)Nc2ccc3nsnc3c2)cc1,20.4%,-6.4%,32.4,15.5%,2.2%,32.6*
Cc1ccsc1C(=O)NNC(=S)NC1CCCCC1,50.3%,17.3%,37.1*,.,.,38.1*
CCC1OC23CCCCC2C(C#N)(C(=N)O3)C1(C#N)C#N (configuration not stated),14.1µM*,-11.7%,9.8,1.4%,19.8%,-1.3
SMILES,FMDV inh,HCV inhibitor,Shiga inhibitor,Marburg entry inh,Lassa entry inh,CHX counter
NC(=O)C1=C[C@@H](c2ccc(Br)cc2)C[C@@H](OCCCCO)O1,-21.9%,9.3%,18.6,.,.,7.8*
CCOc1ccc(C(=O)OCC(=O)Nc2nc(OC)cc(OC)n2)cc1OCC,0.0%,?,-20.0,-1.8%,4.8%,-4.0
Cc1cc(C)n(-c2ccc(OCC(=O)O)nn2)n1,-14.9%,3.6%,-13.0,10.9%,-25.3%,5.5
c1ccc(-c2ccc(-c3n(-c4ccccn4)c4ccccc4[n+]3-c3ccccn3)cc2)cc1,14.1µM*,?,-2.5,?,?,12.8
CCc1cc2ccc(C)cc2nc1SCC(=O)NNC(=O)c1ccco1,-11.2%,5.7%,-8.3,-5.3%,-1.6%,-1.3
Cc1cc(C)c2[nH]c(C(=O)N3CCC(n4nccc4NC(=O)C4CC4)CC3)c(C)c2c1,-19.8%,24.1%,11.6,-14.0%,4.1%,3.1
COc1cccc(CNC(=O)COC(=O)/C=C/c2ccc(SC)cc2)c1,-6.2%,2.8%,.,.,.,.
COC(=O)N/N=C\c1cc2c(cc1Br)OCO2,11.4%,-9.1%,29.7,4.9%[46.1 µM],5.8%[46.1 µM],19.0
CCCCCCNCc1cccc(Br)c1,7.2%,4.5%,-19.5,?,11.6%,-1.6
O=[N+]([O-])c1nn(-c2ccccc2)n(O)c1=NC1CCN(Cc2ccccc2)CC1,-18.2%,2µM*,8.5,?,?,-2.1
CCOC(=O)c1c(N2C(=O)C=CC2=O)sc(C)c1C,.,?,-3.0,?,?,10.3
COc1ccc(C(=O)NC23CC4CC(CC(C4)C2)C3)cc1,14.2%,6.5%,15.8,.,.,3.8
COc1ccc(NC(=O)Nc2nccs2)cc1,43.4%,-8.2%,85.3*,-10.1%,-21.5%,32.2*
COc1cccc(-c2nc(CS(=O)(=O)CC(=O)NCC(C)c3ccccc3)c(C)o2)c1 (configuration not stated),-19.6%,?,-1.1,?,?,4.3
O=C1C(=O)c2ccccc2C(O)=C1c1ccccc1F,?,11.6%,3.0,-14.3%,3.9%,-6.6
Cc1csc(NC(=O)c2ccoc2C)n1,32.2%,21.4%,63.6*,?,?,49.2*
C=CCn1nc([N+](=O)[O-])nc1Sc1cccc2cccnc12,?,?,14.7,?,?,-1.1
Cc1ccc(C(=O)N/C(=C/c2ccc(-c3ccc([N+](=O)[O-])cc3)o2)C(=O)NCCCN(C)C)cc1,-19.4%,-79.1%,.,3.98µM*,?,.
COc1ccc(C(=O)Cn2cnc3ccccc3c2=O)cc1,32.6%,6.7%,88.6*,4.8%[46.1 µM],3.5%,40.9*
Oc1ccc(C[C@H]2CNC(=S)N2CC2CCCN2C[C@H](Cc2ccccc2)N2C[C@H](Cc3ccc(O)cc3)N(CCc3ccccc3)C2=S)cc1 (some centres not stated),0.0%,2.24µM*,.,.,.,.
COc1ccc(NC(=O)CSC2CCCCC2)cc1,62.7%,3.4%,153.2*,?,?,61.2*
COCCn1c(C)cc(C(=O)COC(=O)c2ccc([N+](=O)[O-])o2)c1C,1.3%,11.0%,122.7*,21.2%[46.1 µM],-29.9%[46.1 µM],45.9*
O=C(N/N=C/c1cccnc1)c1ccc2c(c1)OCO2,14.5%,4.1%,55.0*,.,.,38.4*
COC(=O)c1ccsc1NC(=O)CSc1nnnn1Cc1ccccc1,-19.6%,-21.6%,8.9,-11.9%,-22.2%,-1.2
COCCNC(=O)c1ccccc1NC(=O)Nc1ccccc1,29.5%,2.5%,-5.7,-1.2%[46.1 µM],10.3%,6.1
O=C1C=CC(=O)N1CCCCCCCCCCN1C(=O)C=CC1=O,20µM*,?,.,?,?,.
Cc1nnc(NC(=O)CSc2ncnc3c2cnn3-c2ccccc2C)s1,.,0.3%,1.8,-19.8%,0.5%,1.8
